Calls of active or inactive are those of the source.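 The calls were made as follows, unless noted: active = compounds lowering colon cancer cell viability after pretreatment blocking the GSK3B kinase; inactive = the rest.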
Experiments:
[1] = stimulators of nuclear beta-catenin in C2C12, primary screen, imaging, WNT3A-conditioned medium, mouse C2C12, NPC library (AID 1117326; in the data active = nuclear beta-catenin stimulation mostly above about 4.2%, no sharp cut-off; inactive = mostly below about 10%; also: reference of the scale not given here); details: stronger effect = higher value
[2] = stimulators of insulin release from INS-1E, primary screen, cell-based, 5 mM glucose, NPC library (AID 1117329;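 active = compound raises insulin release from rat beta cells at 5 mM glucose, no numeric limit stated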; also: reference of the scale not given here); details: rat INS-1E insulin secretion, at 10 µM, stronger effect = higher value
[3] = growth inhibition of GSK3B-pretreated HCT116 cells – cell-based, CellTiter-Glo, 0.2 to 20 µM (AID 1117336); details: HCT116 viability after GSK3B inhibitor, at 20 µM, stronger effect = higher value
[4] = inhibition of endothelial tube formation, primary screen, imaging, VEGF stimulated, CD31 staining, tube area, NPC library (AID 1117340;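 active = compound that reduces growth-factor-driven endothelial tube area in a mixed cell culture, no cutoff stated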); details: VEGF-stimulated ADSC/ECFC co-culture, at 10 µM, stronger effect = higher value
[5] = glucagon-like peptide 1 release enhancers, primary assay, NCI-H716 cell line, NPC library (AID 1117341;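 active = compound raises GLP1 secretion from the human gut endocrine cells, with no numeric limit stated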; also: reference of the scale not given here); details: NCI-H716 cells, at 10 µM, stronger effect = higher value
[6] = HCT116 colon cancer cell growth inhibition, primary screen, CellTiter-Glo luminescence, NPC library (AID 1117342;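 active = compounds that lower survival of HCT116 colon cancer cells in the luminescence readout, no numeric limit stated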); details: at 20 µM (top of the series)
[7] = CellTiter-Glo luminescent readout of SW480 viability loss, NPC library primary (AID 1117343;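 active = compounds that lower viability of the colon cancer cells in the luminescence readout, with no numeric limit stated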); details: CellTiter-Glo luminescence; at 20 µM (top of the series)
[8] = decreased DLD-1 cellular survival, CellTiter-Glo luminescent readout, NPC compound collection, primary HTS (AID 1117346;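 active = compounds that lower survival of DLD-1 colon cancer cells in the luminescence readout, no cutoff given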); details: DLD-1 viability, CellTiter-Glo luminescence; at 20 µM (top of the series)

Row | SMILES | nuclear beta-catenin stimulation ([1]; at 10 µM) | nuclear beta-catenin stimulation ([1]; stimulation, at 2 µM) [%] | insulin secretion stimulation [2] | viability decrease [3] | tube area decrease [4] | GLP1 secretion stimulation [5] | inhibition of viability [6] | viability decrease (inhibition) [7] | viability decrease (inhibition) [8]
1 | CN(C)C(=O)CNC(=O)Cc1ccccc1 | -0.3% (inactive) | 2.4 | 2.5% (inactive) | 4.9% (inactive) | 7.1% (inactive) | -1.3% (inactive) | 7.5% (inactive) | -4.5% (inactive) | -0.5% (inactive)
2 | COc1cc(/C=C/C(=O)O[C@H]2CC[C@]34C[C@]35CC[C@]3(C)[C@@H]([C@H](C)CCC=C(C)C)CC[C@@]3(C)[C@@H]5CC[C@H]4C2(C)C)ccc1O | -1.5% (inactive) | -1.7 | 7.6% (inactive) | 2.6% (inactive) | -12.4% (inactive) | 0.5% (inactive) | 10% (inactive) | -10.1% (inactive) | -6.9% (inactive)
3 | Cc1cc2nc3c(=O)[nH]c(=O)nc-3n(C[C@H](O)[C@H](O)[C@H](O)COP(=O)(O)OP(=O)(O)OC[C@H]3O[C@@H](n4cnc5c(N)ncnc54)[C@H](O)[C@H]3O)c2cc1C | -2.2% (inactive) | 0.2 | 5.5% (inactive) | -3.6% (inactive) | -2.4% (inactive) | -3.7% (inactive) | -18.9% (inactive) | 16.1% (inactive) | -48.9% (inactive)
4 | CN(C)CCOC(c1ccccc1)c1ccc(Br)cc1 (centres undefined) | 4.6% (inactive) | 5.4 | 95% (active) | -92.2% (inactive) | -4.6% (inactive) | 12.6% (inactive) | 29.9% (inactive) | 55.5% (active) | 5.7% (inactive)
5 | CC(=O)Nc1ccn(C2COC(COC(=O)c3ccccc3)O2)c(=O)n1 (centres undefined) | 8.2% (inactive) | -0.9 | 1% (inactive) | 54% (active) | 100% (active) | 1.2% (inactive) | 56.5% (active) | 26.9% (inactive) | 29.9% (inactive)
6 | Cc1cc(CCCOc2c(C)cc(-c3noc(C(F)(F)F)n3)cc2C)on1 | 9.7% (inactive) | -3.5 | -0.2% (inactive) | 46.3% (inactive) | -0.1% (inactive) | -4.1% (inactive) | 68.5% (active) | 45.6% (inactive) | 71.8% (active)
7 | CC(C)(Cc1c[nH]c2ccccc12)NCC(O)COc1ccccc1C#N (centres undefined) | 0.2% (inactive) | 0 | 44.5% (active) | 84.6% (active) | 12.6% (inactive) | 3.9% (inactive) | 87% (active) | 109% (active) | 49.7% (inactive)
8 | CN(C)CCOc1ccccc1Cc1ccccc1 | -1.8% (inactive) | 2.3 | 22% (active) | -14% (inactive) | 4.9% (inactive) | -5.1% (inactive) | 11.4% (inactive) | 34% (inactive) | 0.8% (inactive)
9 | CC(C)C(=O)OCc1cccc(OC(=O)[C@@H]2N3C(=O)[C@@H](NC(=O)Cc4ccccc4)[C@H]3SC2(C)C)c1 | 0.9% (inactive) | -0.1 | 2.2% (inactive) | 117% (active) | -4.7% (inactive) | 3.4% (inactive) | 123% (active) | 60.1% (active) | 10.1% (inactive)
10 | NC[C@H]1O[C@H](O[C@H]2[C@@H](O)[C@@H](O[C@H]3O[C@H](CO)[C@@H](O)[C@H](N)[C@@H]3O)[C@H](N)C[C@@H]2N)[C@H](N)C[C@H]1O | 0.2% (inactive) | 1.4 | -1.2% (inactive) | -19.7% (inactive) | -1.5% (inactive) | -0.3% (inactive) | -0.2% (inactive) | 39.1% (inactive) | -15.9% (inactive)
11 | C[N+]1(CC2COC(c3ccccc3)(c3ccccc3)O2)CCCCC1 (centres undefined) | 1.5% (inactive) | -0.6 | 6.4% (inactive) | 7.4% (inactive) | -12.8% (inactive) | 0.7% (inactive) | 23.2% (inactive) | 10.8% (inactive) | 0.5% (inactive)
12 | CCCC(CCC)(C(=O)OCC)C(=O)OCC | -1.3% (inactive) | -2.9 | 2.1% (inactive) | 11.4% (inactive) | -3.8% (inactive) | 3.5% (inactive) | 12.2% (inactive) | 1.4% (inactive) | -4.9% (inactive)
13 | NC(=O)CC[C@@H](N)C(=O)O | 2.1% (inactive) | 3.8 | -0.7% (inactive) | -14.2% (inactive) | 15.2% (inactive) | -0.1% (inactive) | 2.55% (inactive) | 11.4% (inactive) | -7.9% (inactive)
14 | NCCNc1cccc2ccccc12 | 1.9% (inactive) | 1.1 | 1.9% (inactive) | -5.55% (inactive) | -35.7% (inactive) | 0.6% (inactive) | 17.2% (inactive) | 51.5% (active) | 7.9% (inactive)
15 | CCOC(=O)[C@@H](N)CS | -2% (inactive) | -1 | 2.3% (inactive) | -17.1% (inactive) | 2.3% (inactive) | 21% (active) | -5.6% (inactive) | 34.7% (inactive) | 4.2% (inactive)
16 | NCC[C@H](O)C(=O)N[C@@H]1C[C@H](N)[C@@H](O[C@H]2O[C@H](CN)[C@@H](O)[C@H](O)[C@@H]2O)[C@H](O)[C@@H]1O[C@H]1O[C@H](CO)[C@@H](O)[C@H](N)[C@@H]1O | 0.4% (inactive) | -1.1 | 1.1% (inactive) | -9.3% (inactive) | -7.9% (inactive) | 0.5% (inactive) | -2.7% (inactive) | -3.7% (inactive) | 0.5% (inactive)

From PubChem BioAssay
